Results reported in paper PMC7862700, “An all-to-all approach to the identification of sequence-specific readers for epigenetic DNA modifications on cytosine”.

Legend:
Assay in all cases: DAPPL (digital affinity profiling via proximity ligation, sequencing); 10 mM Tris-HCl pH 7.5, 50 mM NaCl, 1 mM DTT, 4% glycerol, room temperature, 30 min; GST-TFs on glutathione beads, 16-mer random dsDNA library, 0.1% formaldehyde crosslink after washing; high values mean tight binding
Settings in all cases: protein: recombinant; tags: N-terminal GST; dsDNA, one strand shown
ELK1 = molecular target: T1, ELK1 (Homo sapiens, UniProt P19419 1-428)
T1 sequence: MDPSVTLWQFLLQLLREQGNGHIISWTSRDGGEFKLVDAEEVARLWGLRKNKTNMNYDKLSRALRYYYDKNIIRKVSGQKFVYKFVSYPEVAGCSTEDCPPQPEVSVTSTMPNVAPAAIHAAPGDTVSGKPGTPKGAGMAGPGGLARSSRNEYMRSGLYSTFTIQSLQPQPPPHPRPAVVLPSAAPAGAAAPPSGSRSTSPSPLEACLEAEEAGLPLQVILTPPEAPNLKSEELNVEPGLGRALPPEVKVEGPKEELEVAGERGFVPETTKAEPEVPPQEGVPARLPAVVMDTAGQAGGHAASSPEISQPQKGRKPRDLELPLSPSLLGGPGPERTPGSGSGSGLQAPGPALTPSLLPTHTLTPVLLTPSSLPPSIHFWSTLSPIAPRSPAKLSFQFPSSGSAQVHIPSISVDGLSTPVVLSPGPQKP
In short: (§1)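 A tag-only sample was pooled with DNA-barcoded human transcription factors that had been expressed in yeast as GST fusions and captured on glutathione beads. The pools were incubated for 30 min at room temperature with 200 nmole of a random double-stranded 16-mer DNA library in Tris/NaCl/DTT/glycerol buffer, then washed, crosslinked with 0.1% formaldehyde, proximity-ligated (BsaI/T4 ligase, 1 h, 37 °C), PCR-amplified and sequenced on an Illumina NextSeq500. Binding signal is each hexamer's read frequency for a factor divided by its frequency for the tag-only sample.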

GABPA = molecular target: T2, GABPA (Homo sapiens, UniProt Q06546 1-454)
T2 sequence: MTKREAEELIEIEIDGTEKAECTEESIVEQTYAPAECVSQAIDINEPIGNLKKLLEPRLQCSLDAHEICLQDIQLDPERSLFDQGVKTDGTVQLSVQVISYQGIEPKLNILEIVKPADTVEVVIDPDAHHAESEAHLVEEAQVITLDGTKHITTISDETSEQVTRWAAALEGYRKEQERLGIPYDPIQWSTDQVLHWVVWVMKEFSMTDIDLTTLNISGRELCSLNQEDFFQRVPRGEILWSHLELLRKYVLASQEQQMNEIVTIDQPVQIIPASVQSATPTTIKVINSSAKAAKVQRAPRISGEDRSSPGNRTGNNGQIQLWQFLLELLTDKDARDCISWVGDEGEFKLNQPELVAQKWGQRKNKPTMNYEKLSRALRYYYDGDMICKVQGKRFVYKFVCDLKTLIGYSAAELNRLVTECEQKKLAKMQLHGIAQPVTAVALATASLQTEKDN
In short: as §1

ERG = molecular target: T3, ERG (Homo sapiens, UniProt P11308 1-479)
T3 sequence: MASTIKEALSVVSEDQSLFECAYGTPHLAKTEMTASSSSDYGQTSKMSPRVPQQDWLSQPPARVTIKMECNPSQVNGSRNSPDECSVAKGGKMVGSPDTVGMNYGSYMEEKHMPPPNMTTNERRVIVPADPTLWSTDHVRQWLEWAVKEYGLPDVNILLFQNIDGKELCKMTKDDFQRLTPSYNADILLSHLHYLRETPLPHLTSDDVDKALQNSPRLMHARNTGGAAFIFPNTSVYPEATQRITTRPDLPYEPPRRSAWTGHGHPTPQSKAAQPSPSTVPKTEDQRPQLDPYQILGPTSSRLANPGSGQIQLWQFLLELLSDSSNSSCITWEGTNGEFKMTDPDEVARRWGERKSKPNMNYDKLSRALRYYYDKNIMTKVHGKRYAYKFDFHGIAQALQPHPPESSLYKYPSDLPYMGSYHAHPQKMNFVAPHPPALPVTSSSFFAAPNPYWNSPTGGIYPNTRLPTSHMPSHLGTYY
In short: as §1

ELF1 = ELF1 (Homo sapiens, UniProt P32519 1-619)
ELF1, sequence (P32519 whole entry): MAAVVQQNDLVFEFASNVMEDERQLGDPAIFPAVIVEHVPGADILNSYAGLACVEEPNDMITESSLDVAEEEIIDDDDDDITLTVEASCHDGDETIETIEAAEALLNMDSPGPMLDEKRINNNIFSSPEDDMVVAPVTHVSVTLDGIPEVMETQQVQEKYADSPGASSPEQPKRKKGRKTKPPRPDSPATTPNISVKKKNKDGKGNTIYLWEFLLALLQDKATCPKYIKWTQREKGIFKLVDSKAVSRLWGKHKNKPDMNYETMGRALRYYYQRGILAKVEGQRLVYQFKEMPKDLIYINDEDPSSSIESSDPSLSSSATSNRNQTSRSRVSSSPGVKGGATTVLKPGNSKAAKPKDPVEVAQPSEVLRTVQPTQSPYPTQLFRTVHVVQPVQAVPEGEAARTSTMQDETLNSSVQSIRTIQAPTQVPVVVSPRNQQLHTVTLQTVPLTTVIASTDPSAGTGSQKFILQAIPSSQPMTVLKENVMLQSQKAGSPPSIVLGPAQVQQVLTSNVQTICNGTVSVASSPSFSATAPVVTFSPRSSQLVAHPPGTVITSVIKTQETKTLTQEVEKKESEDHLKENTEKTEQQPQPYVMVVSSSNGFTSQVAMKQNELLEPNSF
In short: as §1

EHF = molecular target: T4, EHF (Homo sapiens, UniProt Q9NZC4 1-300)
T4 sequence: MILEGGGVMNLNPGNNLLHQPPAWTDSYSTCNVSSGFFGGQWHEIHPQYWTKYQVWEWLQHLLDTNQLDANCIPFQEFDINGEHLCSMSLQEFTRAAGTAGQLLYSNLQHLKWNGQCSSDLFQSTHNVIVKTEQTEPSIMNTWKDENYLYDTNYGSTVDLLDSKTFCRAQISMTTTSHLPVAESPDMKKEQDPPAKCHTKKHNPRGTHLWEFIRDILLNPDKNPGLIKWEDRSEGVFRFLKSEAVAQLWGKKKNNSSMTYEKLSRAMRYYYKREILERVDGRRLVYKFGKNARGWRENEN
In short: as §1

SPIB = SPIB (Homo sapiens, UniProt Q01892 1-262)
SPIB, sequence (Q01892 whole entry): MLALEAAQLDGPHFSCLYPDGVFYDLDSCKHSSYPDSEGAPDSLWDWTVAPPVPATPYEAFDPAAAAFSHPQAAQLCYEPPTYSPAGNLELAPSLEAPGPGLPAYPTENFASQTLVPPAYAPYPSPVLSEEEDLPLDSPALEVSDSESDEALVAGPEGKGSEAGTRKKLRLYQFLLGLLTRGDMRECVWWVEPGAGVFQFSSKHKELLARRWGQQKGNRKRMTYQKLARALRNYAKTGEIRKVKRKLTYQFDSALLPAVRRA
In short: as §1

FEV = molecular target: T5, FEV (Homo sapiens, UniProt Q99581 1-238)
T5 sequence: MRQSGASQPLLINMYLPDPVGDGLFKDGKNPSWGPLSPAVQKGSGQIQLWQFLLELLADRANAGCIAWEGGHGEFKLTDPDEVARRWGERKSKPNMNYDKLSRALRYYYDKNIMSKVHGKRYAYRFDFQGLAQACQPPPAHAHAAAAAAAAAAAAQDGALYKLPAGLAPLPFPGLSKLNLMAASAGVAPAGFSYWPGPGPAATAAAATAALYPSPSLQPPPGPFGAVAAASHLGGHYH
In short: as §1

ETV5 = ETV5 (Homo sapiens, UniProt P41161 1-510)
ETV5, sequence (P41161 whole entry): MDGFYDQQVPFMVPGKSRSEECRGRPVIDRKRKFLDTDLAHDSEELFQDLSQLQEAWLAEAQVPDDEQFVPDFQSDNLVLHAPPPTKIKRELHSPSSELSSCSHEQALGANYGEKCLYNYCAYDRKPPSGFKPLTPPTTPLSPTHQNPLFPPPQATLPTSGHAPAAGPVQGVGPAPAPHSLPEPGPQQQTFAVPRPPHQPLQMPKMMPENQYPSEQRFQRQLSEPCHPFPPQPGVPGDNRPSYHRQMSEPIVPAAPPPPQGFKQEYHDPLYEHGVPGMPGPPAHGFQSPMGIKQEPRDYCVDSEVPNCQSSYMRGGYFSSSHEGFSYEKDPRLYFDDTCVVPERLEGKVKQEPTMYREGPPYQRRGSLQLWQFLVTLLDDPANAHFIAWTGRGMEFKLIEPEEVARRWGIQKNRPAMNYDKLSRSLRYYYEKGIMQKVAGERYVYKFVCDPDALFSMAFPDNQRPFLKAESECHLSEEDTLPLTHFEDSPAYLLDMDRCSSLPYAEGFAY
In short: as §1

ELF4 = ELF4 (Homo sapiens, UniProt Q99607 1-663)
ELF4, sequence (Q99607 whole entry): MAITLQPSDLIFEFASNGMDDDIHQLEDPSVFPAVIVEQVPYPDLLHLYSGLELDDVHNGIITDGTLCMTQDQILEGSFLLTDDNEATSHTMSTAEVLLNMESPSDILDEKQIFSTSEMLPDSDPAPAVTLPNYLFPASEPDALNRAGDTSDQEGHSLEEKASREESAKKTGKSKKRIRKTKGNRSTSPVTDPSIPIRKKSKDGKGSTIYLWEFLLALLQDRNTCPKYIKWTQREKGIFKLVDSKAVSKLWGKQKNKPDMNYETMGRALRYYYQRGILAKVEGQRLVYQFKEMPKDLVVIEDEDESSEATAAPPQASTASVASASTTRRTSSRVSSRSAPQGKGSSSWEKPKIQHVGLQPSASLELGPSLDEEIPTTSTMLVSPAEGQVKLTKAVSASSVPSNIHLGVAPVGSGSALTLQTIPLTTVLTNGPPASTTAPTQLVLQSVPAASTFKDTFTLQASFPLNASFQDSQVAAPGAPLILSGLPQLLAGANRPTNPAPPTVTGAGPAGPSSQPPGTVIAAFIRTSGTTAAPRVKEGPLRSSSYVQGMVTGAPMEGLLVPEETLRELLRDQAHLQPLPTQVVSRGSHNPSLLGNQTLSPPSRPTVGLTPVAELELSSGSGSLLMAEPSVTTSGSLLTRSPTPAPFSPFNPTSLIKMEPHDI
In short: as §1

ELK4 = molecular target: T6, ELK4 (Homo sapiens, UniProt P28324-2 1-405)
T6 sequence: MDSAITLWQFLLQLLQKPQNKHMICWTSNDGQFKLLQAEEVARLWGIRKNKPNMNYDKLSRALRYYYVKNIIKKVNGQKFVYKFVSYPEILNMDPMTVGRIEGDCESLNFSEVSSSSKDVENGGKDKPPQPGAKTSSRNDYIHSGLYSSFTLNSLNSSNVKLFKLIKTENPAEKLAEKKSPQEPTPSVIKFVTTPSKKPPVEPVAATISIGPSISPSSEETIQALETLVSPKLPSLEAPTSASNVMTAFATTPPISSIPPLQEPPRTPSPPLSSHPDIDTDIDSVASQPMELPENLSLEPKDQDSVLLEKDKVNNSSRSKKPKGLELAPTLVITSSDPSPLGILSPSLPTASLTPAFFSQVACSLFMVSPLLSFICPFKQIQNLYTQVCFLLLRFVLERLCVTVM
In short: as §1

ETV2 = molecular target: T7, ETV2 (Homo sapiens, UniProt O00321 1-342)
T7 sequence: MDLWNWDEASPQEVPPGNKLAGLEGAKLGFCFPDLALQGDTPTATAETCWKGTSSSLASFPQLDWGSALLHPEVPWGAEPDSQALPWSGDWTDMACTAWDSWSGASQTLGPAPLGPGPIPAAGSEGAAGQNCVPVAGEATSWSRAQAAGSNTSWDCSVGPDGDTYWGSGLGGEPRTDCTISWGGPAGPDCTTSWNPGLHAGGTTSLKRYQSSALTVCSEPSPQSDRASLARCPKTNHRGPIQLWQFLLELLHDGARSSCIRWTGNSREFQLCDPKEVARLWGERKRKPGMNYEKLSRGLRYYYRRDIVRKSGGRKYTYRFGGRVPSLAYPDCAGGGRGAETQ
In short: as §1

ELF3 = molecular target: T8, ELF3 (Homo sapiens, UniProt P78545 1-371)
T8 sequence: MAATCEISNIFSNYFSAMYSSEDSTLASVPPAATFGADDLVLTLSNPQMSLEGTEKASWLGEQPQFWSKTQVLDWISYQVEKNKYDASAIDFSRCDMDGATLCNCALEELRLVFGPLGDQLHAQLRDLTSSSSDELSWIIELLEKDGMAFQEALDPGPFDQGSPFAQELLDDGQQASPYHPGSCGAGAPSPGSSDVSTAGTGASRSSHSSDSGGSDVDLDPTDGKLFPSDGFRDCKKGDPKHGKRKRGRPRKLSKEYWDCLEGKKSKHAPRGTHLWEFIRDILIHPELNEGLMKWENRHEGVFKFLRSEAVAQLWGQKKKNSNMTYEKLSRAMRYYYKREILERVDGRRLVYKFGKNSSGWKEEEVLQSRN
In short: as §1

ETV1 = ETV1 (Homo sapiens, UniProt P50549 1-477)
ETV1, sequence (P50549 whole entry): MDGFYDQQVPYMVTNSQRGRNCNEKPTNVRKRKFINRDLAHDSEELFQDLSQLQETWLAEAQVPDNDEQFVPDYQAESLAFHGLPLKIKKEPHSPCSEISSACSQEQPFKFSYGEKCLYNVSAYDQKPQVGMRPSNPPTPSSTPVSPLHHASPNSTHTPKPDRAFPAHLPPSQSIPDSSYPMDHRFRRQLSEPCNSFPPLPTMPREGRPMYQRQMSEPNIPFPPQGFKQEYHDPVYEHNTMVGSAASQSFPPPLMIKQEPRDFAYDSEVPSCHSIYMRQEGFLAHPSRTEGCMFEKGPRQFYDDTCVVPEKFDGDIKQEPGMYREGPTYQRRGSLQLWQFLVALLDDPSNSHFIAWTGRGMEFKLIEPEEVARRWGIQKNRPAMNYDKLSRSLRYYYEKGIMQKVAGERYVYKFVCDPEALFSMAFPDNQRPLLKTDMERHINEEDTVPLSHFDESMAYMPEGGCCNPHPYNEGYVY
In short: as §1

ERF = molecular target: T9, ERF (Homo sapiens, UniProt P50548 1-548)
T9 sequence: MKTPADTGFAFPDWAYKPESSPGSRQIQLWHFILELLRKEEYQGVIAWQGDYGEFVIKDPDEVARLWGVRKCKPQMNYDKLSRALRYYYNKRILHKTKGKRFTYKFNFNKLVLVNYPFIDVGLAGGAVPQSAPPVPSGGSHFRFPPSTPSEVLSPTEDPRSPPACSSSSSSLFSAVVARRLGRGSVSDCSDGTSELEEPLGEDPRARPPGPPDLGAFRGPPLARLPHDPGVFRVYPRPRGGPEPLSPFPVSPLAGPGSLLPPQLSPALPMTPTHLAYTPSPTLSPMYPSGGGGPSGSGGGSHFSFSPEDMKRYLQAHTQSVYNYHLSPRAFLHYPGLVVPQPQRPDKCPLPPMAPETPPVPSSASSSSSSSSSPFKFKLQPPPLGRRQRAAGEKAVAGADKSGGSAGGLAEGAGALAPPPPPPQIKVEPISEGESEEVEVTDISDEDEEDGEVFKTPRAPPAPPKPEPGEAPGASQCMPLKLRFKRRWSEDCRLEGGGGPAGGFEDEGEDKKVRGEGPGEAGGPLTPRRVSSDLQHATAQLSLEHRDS
In short: as §1

ETV3L = molecular target: T10, ETV3L (Homo sapiens, UniProt Q6ZN32 1-361)
T10 sequence: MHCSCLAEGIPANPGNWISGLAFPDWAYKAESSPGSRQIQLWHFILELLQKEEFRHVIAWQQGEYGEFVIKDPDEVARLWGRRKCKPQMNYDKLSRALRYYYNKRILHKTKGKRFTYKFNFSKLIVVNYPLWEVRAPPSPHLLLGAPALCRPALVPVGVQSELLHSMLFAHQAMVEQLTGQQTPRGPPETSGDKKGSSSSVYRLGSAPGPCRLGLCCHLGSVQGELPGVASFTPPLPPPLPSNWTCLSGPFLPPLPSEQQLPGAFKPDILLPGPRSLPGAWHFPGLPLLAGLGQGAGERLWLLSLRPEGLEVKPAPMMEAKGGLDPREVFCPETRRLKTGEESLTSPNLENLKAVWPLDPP
In short: as §1

ETS2 = molecular target: T11, ETS2 (Homo sapiens, UniProt P15036 1-469)
T11 sequence: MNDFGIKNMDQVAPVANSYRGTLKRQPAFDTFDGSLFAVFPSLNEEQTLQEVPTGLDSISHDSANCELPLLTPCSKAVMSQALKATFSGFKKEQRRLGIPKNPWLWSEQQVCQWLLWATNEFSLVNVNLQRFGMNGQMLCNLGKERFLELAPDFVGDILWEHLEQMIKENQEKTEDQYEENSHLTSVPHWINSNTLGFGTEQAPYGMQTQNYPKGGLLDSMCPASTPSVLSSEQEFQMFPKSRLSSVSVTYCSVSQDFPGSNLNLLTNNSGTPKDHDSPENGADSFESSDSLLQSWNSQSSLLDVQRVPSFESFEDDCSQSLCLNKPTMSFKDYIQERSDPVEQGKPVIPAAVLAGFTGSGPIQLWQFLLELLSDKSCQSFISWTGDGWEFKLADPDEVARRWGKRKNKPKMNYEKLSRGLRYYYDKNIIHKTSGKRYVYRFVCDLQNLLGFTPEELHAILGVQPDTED
In short: as §1

SPDEF = molecular target: T12, SPDEF (Homo sapiens, UniProt O95238 1-335)
T12 sequence: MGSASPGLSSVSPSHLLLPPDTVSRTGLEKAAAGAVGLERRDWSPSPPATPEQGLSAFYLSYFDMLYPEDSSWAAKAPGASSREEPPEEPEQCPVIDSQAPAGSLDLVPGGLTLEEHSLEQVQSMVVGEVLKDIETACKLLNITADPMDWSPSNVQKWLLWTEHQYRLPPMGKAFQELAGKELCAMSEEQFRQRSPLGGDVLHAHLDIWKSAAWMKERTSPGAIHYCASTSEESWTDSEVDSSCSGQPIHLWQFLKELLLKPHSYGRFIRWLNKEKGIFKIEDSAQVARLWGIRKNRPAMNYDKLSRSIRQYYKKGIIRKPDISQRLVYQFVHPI
In short: as §1

ETV3 = molecular target: T13, ETV3 (Homo sapiens, UniProt P41162-2 1-143)
T13 sequence: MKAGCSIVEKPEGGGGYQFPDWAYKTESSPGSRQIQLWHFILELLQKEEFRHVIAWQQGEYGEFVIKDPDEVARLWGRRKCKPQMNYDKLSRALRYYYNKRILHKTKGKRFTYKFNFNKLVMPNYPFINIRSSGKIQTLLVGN
In short: as §1

ETV6 = ETV6 (Homo sapiens, UniProt P41212 1-452)
ETV6, sequence (P41212 whole entry): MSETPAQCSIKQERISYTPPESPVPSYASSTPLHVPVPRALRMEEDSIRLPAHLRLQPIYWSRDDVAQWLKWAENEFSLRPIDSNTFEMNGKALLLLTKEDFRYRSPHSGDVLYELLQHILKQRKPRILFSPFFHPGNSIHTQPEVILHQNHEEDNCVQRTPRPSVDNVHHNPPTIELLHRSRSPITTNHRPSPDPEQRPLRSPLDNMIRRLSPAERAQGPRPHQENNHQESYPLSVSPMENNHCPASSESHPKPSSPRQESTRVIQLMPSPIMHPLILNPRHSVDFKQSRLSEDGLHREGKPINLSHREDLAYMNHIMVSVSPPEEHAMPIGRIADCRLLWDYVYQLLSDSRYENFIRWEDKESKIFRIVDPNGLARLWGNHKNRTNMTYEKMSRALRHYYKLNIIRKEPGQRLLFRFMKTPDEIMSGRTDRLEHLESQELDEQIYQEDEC
In short: as §1

CAGCCC
binding signal (ELK1): 1.16 fold enrichment (6-mer frequency, TF over GST control)
binding signal (GABPA): 1.06 fold enrichment (6-mer frequency, TF over GST control)
binding signal (ERG): 1.18 fold enrichment (6-mer frequency, TF over GST control)
binding signal (ELF1): 1.09 fold enrichment (6-mer frequency, TF over GST control)
binding signal (EHF): 1.16 fold enrichment (6-mer frequency, TF over GST control)
binding signal (SPIB): 1.09 fold enrichment (6-mer frequency, TF over GST control)
binding signal (FEV): 1.13 fold enrichment (6-mer frequency, TF over GST control)
binding signal (ETV5): 1.07 fold enrichment (6-mer frequency, TF over GST control)
binding signal (ELF4): 1.06 fold enrichment (6-mer frequency, TF over GST control)
binding signal (ELK4): 1.19 fold enrichment (6-mer frequency, TF over GST control)
binding signal (ETV2): 1.27 fold enrichment (6-mer frequency, TF over GST control)
binding signal (ELF3): 1.35 fold enrichment (6-mer frequency, TF over GST control)
binding signal (ETV1): 1.01 fold enrichment (6-mer frequency, TF over GST control)
binding signal (ERF): 1.08 fold enrichment (6-mer frequency, TF over GST control)
binding signal (ETV3L): 1.07 fold enrichment (6-mer frequency, TF over GST control)
binding signal (ETS2): 1.13 fold enrichment (6-mer frequency, TF over GST control)
binding signal (SPDEF): 1.02 fold enrichment (6-mer frequency, TF over GST control)
binding signal (ETV3): 1.05 fold enrichment (6-mer frequency, TF over GST control)
binding signal (ETV6): 1.12 fold enrichment (6-mer frequency, TF over GST control)
